Results published in PubChem BioAssay (EPA / NIEHS).
Results filed as inconclusive are left out. Active and inactive are the calls of the source. How the source made its calls: active means hit-call score of the fitted dose curve at least 0.9, where 1 is the maximum; inconclusive means response in the unintended direction; inactive means score below 0.9.

Molecular target: AR (gene 367) (UniProt P10275)
Sequence (P10275 whole entry, looked up): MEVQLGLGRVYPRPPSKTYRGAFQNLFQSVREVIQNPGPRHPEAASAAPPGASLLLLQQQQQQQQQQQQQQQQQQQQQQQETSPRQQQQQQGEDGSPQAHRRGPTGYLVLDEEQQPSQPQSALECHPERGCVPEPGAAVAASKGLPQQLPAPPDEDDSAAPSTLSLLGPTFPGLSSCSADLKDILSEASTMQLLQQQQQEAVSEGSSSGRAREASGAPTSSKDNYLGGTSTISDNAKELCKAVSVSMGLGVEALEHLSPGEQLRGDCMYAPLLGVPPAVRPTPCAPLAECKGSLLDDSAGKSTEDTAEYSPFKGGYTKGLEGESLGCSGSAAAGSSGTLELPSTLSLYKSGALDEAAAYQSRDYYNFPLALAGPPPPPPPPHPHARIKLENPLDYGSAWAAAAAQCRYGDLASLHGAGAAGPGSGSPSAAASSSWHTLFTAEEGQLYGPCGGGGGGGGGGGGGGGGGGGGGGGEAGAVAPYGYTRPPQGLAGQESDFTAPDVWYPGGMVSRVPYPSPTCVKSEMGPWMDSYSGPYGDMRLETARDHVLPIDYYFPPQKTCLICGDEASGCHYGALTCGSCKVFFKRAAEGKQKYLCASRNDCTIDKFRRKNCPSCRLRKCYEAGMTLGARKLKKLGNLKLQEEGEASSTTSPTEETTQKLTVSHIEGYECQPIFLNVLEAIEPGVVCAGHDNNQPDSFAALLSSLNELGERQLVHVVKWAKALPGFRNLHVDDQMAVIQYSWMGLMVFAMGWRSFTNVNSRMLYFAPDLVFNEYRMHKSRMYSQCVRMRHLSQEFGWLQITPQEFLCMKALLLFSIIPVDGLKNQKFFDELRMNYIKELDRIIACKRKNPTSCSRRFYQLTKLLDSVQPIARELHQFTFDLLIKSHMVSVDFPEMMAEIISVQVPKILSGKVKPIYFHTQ
Assay: ACEA_AR_agonist_80hr: ACEA Biosciences xCELLigence Real-Time Cell Analysis on Androgen Receptor Agonism for Proliferation (AID 2283783);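 further: hits increase impedance growth signal above DMSO baseline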
Outline: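 Androgen-driven proliferation in 22Rv1 cells is tracked as electrical impedance, taken 80 h after continuous exposure to compound (eight concentrations, 1:4 steps, maximum 100 uM final). Activity is fitted in the positive direction with DMSO as baseline.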
With `CCOc1ccc2c(c1)C(C)=CC(C)(C)N2` the outcome was “inactive”.
In the case of `COc1cc(C=O)ccc1O`, the outcome was “inactive”.
With `COc1cc(/C=C/C(=O)CC(=O)/C=C/c2ccc(O)c(OC)c2)ccc1O` the outcome was “inactive”.
For `COCCOCCOC`, the outcome was “inactive”.
In the case of `Cc1cc(NC(=O)C(=O)O)cc(C)c1Oc1ccc(O)c2c1CCC2`, the outcome was “inactive”.
With `Cc1cccc(C)c1O` the outcome was “inactive”.

Test system: not listed separately
Assay: STM_H9_NormalizedViability: Cytotoxicity Assessment at 120 hours in the Stemina devTOX quickPredict H9 human embryonic stem cell (hESC)-based Assay (AID 2283784)
Outline: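 Pluripotent H9 cells dosed, fresh medium plus compound q24h → cell layer read by CellTiter-Fluor → RFU blank-corrected, normalized to DMSO 0.1% mean. Loss-of-signal fit, DMSO as baseline.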
With `Cc1cccc(Nc2cc(Cl)nc(SCC(=O)O)n2)c1C` the outcome was “inactive”.
In the case of `CCCCc1ccc2c(n1)[C@@H](c1ccc(OC)cc1C[C@H](C)C(=O)O)[C@H](C(=O)O)[C@H]2c1ccc2c(c1)OCO2`, the outcome was “inactive”.
For `CN1CCN(Cc2cc(-c3ccc4[nH]c(=O)oc4c3)co2)[C@@H](c2ccc(F)cc2)C1`, the outcome was “inactive”.
With `Cc1oc(-c2ccccc2)nc1CCOc1cccc2c1ccn2CCC(=O)O` the outcome was “inactive”.
For `CCCc1cc(=O)[nH]c(=S)[nH]1`, the outcome was “inactive”.
With `CC1=C(/C=C/C(C)=C/C=C/C(C)=C/CO)C(C)(C)CCC1` the outcome was “inactive”.
In the case of `O=c1c(O)c(-c2ccc(O)c(O)c2)oc2cc(O)cc(O)c12`, the outcome was “inactive”.
In the case of `Nc1ccccc1N`, the AC50 was 2010 nM (active).
With `COc1ccc(S(=O)(=O)N2C(=O)[C@@](c3ccccc3OC)(N3C[C@H](O)C[C@H]3C(=O)N(C)C)c3cc(Cl)ccc32)c(OC)c1` the outcome was “inactive”.
In the case of `COCCOCCOC`, the outcome was “inactive”.
With `Cc1nc(-c2ccc3c(c2)CCN(CCC2CCC(NC(=O)/C=C/c4ccc(F)cc4)CC2)CC3)no1` (configuration not stated) the outcome was “inactive”.
For `CCCCC(CC)COC(=O)CC(C(=O)OCC(CC)CCCC)S(=O)(=O)O` (configuration not stated), the outcome was “inactive”.
In the case of `Cc1cc(NC(=O)C(=O)O)cc(C)c1Oc1ccc(O)c2c1CCC2`, the outcome was “inactive”.
For `Cc1c(C(=O)O)c(O)cc2c1C(=O)c1c(O)c([C@@H]3O[C@H](CO)[C@@H](O)[C@H](O)[C@H]3O)c(O)c(O)c1C2=O`, the outcome was “inactive”.
With `OC[C@@H](O)[C@@H](O)[C@H](O)[C@H](O)CO` the outcome was “inactive”.
With `Oc1ccc2ccccc2c1N=Nc1ccccc1` the AC50 was 992 nM (active).
For `O=c1[nH]cc(F)c(=O)[nH]1`, the AC50 was 3170 nM (active).
With `CC(CO)OC(C)CO` (configuration not stated) (tested in a mixture with another compound) the outcome was “inactive”.
In the case of `COc1ccc2c(c1)c(CC(=O)O)c(C)n2C(=O)c1ccc(Cl)cc1`, the AC50 was 78100 nM (active).
For `COC(=O)c1ccc(O)cc1`, the outcome was “inactive”.
In the case of `C=CCOC(=O)c1ccccc1C(=O)OCC=C`, the outcome was “inactive”.
